Here are results for 8 compounds from PubChem BioAssay (Tox21).

A number with no mark means an inactive call. Inconclusive results are not listed. Active and inactive are the calls of the source. Unless noted, calls come from the whole dose curve.

The nature of assay [1]: Nuclear factor erythroid 2-related factor 2/antioxidant responsive element (Nrf2/ARE) small molecule agonists: qHTS cell viability counter screen in human keratinocytes (AID 1919968; active = well fitted curve in the direction sought with a large enough effect in the repeat runs; an effect the other way counts as inactive or inconclusive; note: nearly all actives have a fitted effect of over 55% in size). In short, it runs like this:
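KeratinoSens cells (HaCaT keratinocytes stably carrying an ARE-luciferase reporter) were seeded at 1,500 cells/well and rested 5 h at 37 C/5% CO2. They were then exposed to compounds in DMSO for 23 h. Viability was read by CellTiter-Fluor fluorescence after 1 h.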
A general note: In qHTS, concentration-response curves come from the screen itself.

A short description of assay [2]: Nuclear factor erythroid 2-related factor 2/antioxidant responsive element (Nrf2/ARE) small molecule agonists: luciferase reporter gene qHTS assay in human keratinocytes (AID 1919969). Note: nearly all actives have a fitted effect of over 35% in size. Note: potency is the fitted concentration of half-maximal effect. Background: In a reporter assay the amount or activity of a reporter protein is the signal.
In assay [3] the target is Gonadotropin-releasing hormone receptor (Homo sapiens) (UniProt P30968). Briefly: Human gonadotropin-releasing hormone receptor (GnRHR) small molecule agonists, calcium flux assay in GnRHR-HEK293 cells (AID 1920063). Note: nearly all actives have a fitted effect of over 35% in size. In short, it runs like this:
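HEK293 cells stably expressing human GnRHR were plated 18 h at 37 °C, loaded with calcium dye 1 h at 37 °C, then given compound in agonist mode; fluorescence (Ex/Em 480/540) read kinetically for 3 min at 1 s intervals.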
For orientation: Calcium flux is commonly read through the fluorescence of an indicator in the cells.

Assay [4] concerns the target KiSS-1 receptor (Homo sapiens) (UniProt Q969F8). Briefly: Human kisspeptin (KISS1R) small molecule agonists, calcium flux assay in KISS1R-HEK293 cells (AID 1920064; active = well fitted curve in the direction sought with a large enough effect in the repeat runs; an effect the other way counts as inactive or inconclusive). In short, it runs like this: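 HEK293 cells stably expressing human KISS1R were plated 18 h at 37 °C, loaded with calcium dye for 1 h at 37 °C, then given compound by pin tool. Fluorescence (Ex/Em 480/540) was read kinetically for 3 min.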

The nature of assay [5]: G protein-coupled receptor (GPCR) small molecule agonists, calcium flux assay: HEK293 wild type cell line counter screen (AID 1920065). Summed up: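 Cells were plated and cultured 18 h at 37 C/5% CO2, then loaded with calcium dye for 1 h at 37 C. Compounds in DMSO were pin-transferred in agonist mode, and fluorescence (Ex/Em 480/540) was read kinetically for 3 min at 1 s intervals.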

Assay [6] is described as follows: p53 small molecule agonists, cell-based qHTS assay with human liver microsomes (AID 1963577).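 Note: p53 response element beta-lactamase reporter cells with liver microsomes plus NADPH.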 In short, it runs like this: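 p53RE-bla cells; 5 h settle, 37 C/5% CO2; cpd + HLM 0.5 mg/mL + NADPH 0.5 mg/mL (final); 16 h 37 C; LiveBLAzer 2 h RT dark; fluorescence readout.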
Assay [7] is described as follows: p53 small molecule agonists, cell-based qHTS assay with rat liver microsomes (AID 1963578). In short, it runs like this: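 Rat liver microsome activation: microsomes 0.5 mg/mL, NADPH 0.5 mg/mL final; p53RE-bla cells, 16 h 37 C; LiveBLAzer readout, 2 h RT dark.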
Assay [8] is described as follows: p53 small molecule agonists, cell-based qHTS assay with human liver microsomes: qHTS cell viability counter screen (AID 1963579). Note: nearly all actives have a fitted effect of over 45% in size. In short, it runs like this: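 Luminescent CellTiter-Glo read-out, 30 min at room temperature, gauged cytotoxicity in p53RE-bla cells exposed 16 h at 37 C to DMSO-dissolved compounds with metabolic activation by human liver microsomes and NADPH, each 0.5 mg/mL final.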

Assay [9] is described as follows: p53 small molecule agonists, cell-based qHTS assay with rat liver microsomes: qHTS cell viability counter screen (AID 1963580). Note: nearly all actives have a fitted effect of over 45% in size. Summed up: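 Viability is assessed in parallel with the p53 reporter read: HCT-116 p53RE-bla cells receive compounds plus rat microsomes and NADPH (0.5 mg/mL final apiece), incubate 16 h at 37 C, and then CellTiter-Glo luminescence is recorded.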

Assay [10] in a line: p53 small molecule agonists, cell-based qHTS assay: qHTS cell viability counter screen (AID 1963581). Note: nearly all actives have a fitted effect of over 45% in size. Summed up: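 p53RE-bla HCT-116 cells were exposed to compounds for 16 h at 37 C; after the beta-lactamase FRET read in the same wells, CellTiter-Glo was added and luminescence (intracellular ATP) read after 30 min at room temperature.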
The nature of assay [11]: p53 small molecule agonists, cell-based qHTS assay (AID 1963582; active = well fitted activation curve with a large enough effect in the signal ratio in the repeat runs, not every such curve was filed as active; the % refers to the signal ratio). In short, it runs like this:
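p53RE-bla beta-lactamase reporter cells rested 5 h at 37 C/5% CO2, then received compounds in DMSO by pin transfer and were incubated 16 h at 37 C. LiveBLAzer B/G FRET substrate was loaded for 2 h at room temperature before fluorescence reading.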

The target of assay [12] is Beta-2 adrenergic receptor (Homo sapiens) (UniProt P07550). Briefly: Adrenergic beta2 receptor (ADRB2) small molecule antagonists, cell-based qHTS assay (AID 1963592). Note: series mostly up to about 92 µM; nearly all actives have a fitted effect of over 50% in size. In short, it runs like this:
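Cells (CHO, stable ADRB2 overexpression) incubated 18-20hr at 37C; compounds added from DMSO; agonist mix (1nM isoproterenol, 100uM IBMX, 25uM Ro-20-1724) added; 0.5hr RT; d2-cAMP and anti-cAMP-cryptate added; 1hr RT; 665/615 nm read.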

Assay [13] has the same target. Briefly: Adrenergic beta2 receptor (ADRB2) small molecule agonists, cell-based qHTS assay (AID 1963593).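 Note: CHO cells stably overexpressing human ADRB2.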 In short, it runs like this: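 CHO cells stably over-expressing ADRB2 were plated overnight at 37C, then dosed with compounds plus a stimulation mix containing 100uM IBMX and 25uM Ro-20-1724 for 0.5hr at room temperature. cAMP was measured by HTRF competition, 1hr.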

Assay [14] concerns the target D(2) dopamine receptor (Homo sapiens) (UniProt P14416). Briefly: Dopamine D2 receptor (DRD2) small molecule agonists, cell-based qHTS assay (AID 1963594). Note: nearly all actives have a fitted effect of over 35% in size. Summed up: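 HEK293 cells stably expressing human DRD2, pre-treated with PDE inhibitor Ro20-1724 (0.1 mM final) and compound 10 min at room temperature, then stimulated with NKH477 (200nM […]) for 30 min. cAMP read by HTRF (665/620 nm).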

Assay [15] shares this target. Briefly: Dopamine D2 receptor (DRD2) small molecule antagonists, cell-based qHTS assay (AID 1963595; active = well fitted inhibition curve with a large enough effect in the signal ratio in the repeat runs, with a control signal flat; the % refers to the signal ratio). In short, it runs like this: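 Readout: HTRF cAMP, cAMP-d2 competing with cellular cAMP for anti-cAMP cryptate, read after 1 h. Cells: DRD2-HEK293. Conditions: 0.1 mM Ro20-1724, 12 nM quinpirole, 200 nM NKH477, 30 min RT.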
A short description of assay [16]: cAMP Responsive Elements (CRE) small molecule agonists, cell-based qHTS assay (AID 1963590). In short, it runs like this: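 CRE-bla HEK 293T cells in DMEM with 10% dialyzed FBS, NEAA, pyruvate and 25 mM HEPES were plated 18 h at 37 C/5% CO2, then exposed to compounds in DMSO for 3 h before LiveBLAzer B/G FRET substrate addition.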
Assay [17] can be described thus: cAMP Responsive Elements (CRE) small molecule antagonists, cell-based qHTS assay (AID 1963591; active = well fitted inhibition curve with a large enough effect in the signal ratio in the repeat runs, not every such curve was filed as active; the % refers to the signal ratio). Summed up: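 CRE-bla HEK293T cells were plated 18 h at 37 °C/5% CO2, pinned with compound in DMSO, then stimulated with NKH477 at 0.25 uM final for 3 h. LiveBLAzer B/G FRET substrate was added and plates incubated 2 h at room temperature.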

Chain of Beta-2 adrenergic receptor (Homo sapiens) (P07550 whole entry, looked up): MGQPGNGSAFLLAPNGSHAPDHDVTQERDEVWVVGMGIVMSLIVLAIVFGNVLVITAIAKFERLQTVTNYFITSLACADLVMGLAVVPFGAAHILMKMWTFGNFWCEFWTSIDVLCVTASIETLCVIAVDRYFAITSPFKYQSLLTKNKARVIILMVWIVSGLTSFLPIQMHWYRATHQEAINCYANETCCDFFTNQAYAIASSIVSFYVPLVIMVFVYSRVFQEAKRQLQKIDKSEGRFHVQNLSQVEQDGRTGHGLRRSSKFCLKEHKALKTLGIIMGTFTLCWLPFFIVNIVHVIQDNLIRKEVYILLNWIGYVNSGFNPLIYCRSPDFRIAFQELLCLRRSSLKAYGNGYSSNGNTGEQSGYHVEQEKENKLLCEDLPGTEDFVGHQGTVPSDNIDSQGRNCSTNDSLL
Chain of Gonadotropin-releasing hormone receptor (Homo sapiens) (P30968 whole entry, looked up): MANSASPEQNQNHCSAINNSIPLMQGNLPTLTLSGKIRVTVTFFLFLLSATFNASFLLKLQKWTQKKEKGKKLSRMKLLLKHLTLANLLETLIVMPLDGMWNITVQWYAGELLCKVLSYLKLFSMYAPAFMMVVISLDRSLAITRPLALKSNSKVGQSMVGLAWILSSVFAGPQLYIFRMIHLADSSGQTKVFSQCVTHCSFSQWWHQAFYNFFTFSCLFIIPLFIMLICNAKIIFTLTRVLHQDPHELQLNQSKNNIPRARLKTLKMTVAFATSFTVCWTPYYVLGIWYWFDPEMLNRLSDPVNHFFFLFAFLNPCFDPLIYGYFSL
Chain of D(2) dopamine receptor (Homo sapiens) (P14416 whole entry, looked up): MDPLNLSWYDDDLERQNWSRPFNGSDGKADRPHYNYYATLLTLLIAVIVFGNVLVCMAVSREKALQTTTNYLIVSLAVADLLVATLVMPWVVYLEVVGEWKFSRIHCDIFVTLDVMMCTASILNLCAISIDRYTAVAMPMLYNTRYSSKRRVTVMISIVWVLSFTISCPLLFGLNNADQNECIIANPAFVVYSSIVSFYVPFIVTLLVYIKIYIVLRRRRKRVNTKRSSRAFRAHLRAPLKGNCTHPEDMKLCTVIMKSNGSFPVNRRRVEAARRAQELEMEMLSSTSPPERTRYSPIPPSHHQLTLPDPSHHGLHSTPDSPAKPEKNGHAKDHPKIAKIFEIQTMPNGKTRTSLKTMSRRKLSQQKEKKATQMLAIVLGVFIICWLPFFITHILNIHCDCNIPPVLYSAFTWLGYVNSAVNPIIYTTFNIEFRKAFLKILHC
Chain of KiSS-1 receptor (Homo sapiens) (Q969F8 whole entry, looked up): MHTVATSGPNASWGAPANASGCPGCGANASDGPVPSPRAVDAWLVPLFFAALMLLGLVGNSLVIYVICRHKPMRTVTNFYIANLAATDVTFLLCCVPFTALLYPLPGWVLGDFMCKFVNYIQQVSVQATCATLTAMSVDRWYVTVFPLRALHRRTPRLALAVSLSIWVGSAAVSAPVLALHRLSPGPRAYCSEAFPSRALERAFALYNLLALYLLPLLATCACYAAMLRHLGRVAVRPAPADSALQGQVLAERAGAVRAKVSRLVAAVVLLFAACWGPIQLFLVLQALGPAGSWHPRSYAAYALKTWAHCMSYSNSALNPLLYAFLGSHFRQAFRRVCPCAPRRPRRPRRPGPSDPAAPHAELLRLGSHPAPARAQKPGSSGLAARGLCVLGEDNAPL

Take `CC(=O)OCC(=O)[C@@]1(OC(C)=O)[C@@H](C)C[C@H]2[C@@H]3C[C@H](F)C4=CC(=O)C=C[C@]4(C)[C@@]3(F)[C@@H](O)C[C@@]21C`: the Potency entry in assay [1], in [2], in [3], in assay [6], in assay [7] and in [8] was “inactive” each time. In addition, the Potency result in [9], in assay [10], in assay [11], in assay [12], in assay [13] and in [14] was “inactive” in each case. Further, in assay [15], the Potency entry is “inactive”. Moreover, the result in assay [4] and in [5] was inactive.

Regarding `Nc1ccc(C(=O)O)c(O)c1`, the Potency result in [1], in assay [2], in assay [3], in assay [6], in [7] and in assay [8] was “inactive” in each case. Besides, the Potency entry in assay [9], in assay [10], in assay [11], in assay [16], in assay [17] and in assay [12] was “inactive” in each case. The Potency entry in assay [14] and in assay [15] was “inactive” each time. Also, the result in assay [4] and in assay [5] was inactive.

For `C[C@H](CCC(=O)O)[C@H]1CC[C@H]2[C@@H]3[C@H](O)C[C@@H]4C[C@H](O)CC[C@]4(C)[C@H]3C[C@H](O)[C@]12C`, the Potency entry in [1], in assay [2], in assay [3], in [6], in [7] and in [8] was “inactive” throughout. In addition, the Potency result in assay [9], in assay [10], in [11], in assay [16], in assay [17] and in [12] was “inactive” each time. For the same compound, the Potency result in assay [14] was “inactive”. The outcome in assay [4] and in [5] was inactive.

In the case of `CCCNC(C)C(=O)Nc1ccccc1C` (stereo not given), the Potency result in assay [1], in assay [2], in assay [3], in [6], in [7] and in assay [8] was “inactive” each time. The Potency result in assay [9], in assay [10], in [11], in assay [16], in assay [17] and in [13] was “inactive” in each case. For the same compound, the Potency result in assay [15] was “inactive”. Also, the outcome in assay [4] and in assay [5] was inactive.

For `CC(C)(Sc1cc(C(C)(C)C)c(O)c(C(C)(C)C)c1)Sc1cc(C(C)(C)C)c(O)c(C(C)(C)C)c1`, the Potency entry in assay [1], in [2], in [3], in assay [6], in [7] and in [8] was “inactive” throughout. Also, the Potency entry in assay [9], in assay [10], in assay [11], in assay [16], in assay [14] and in [15] was “inactive” in each case. Moreover, the outcome in assay [4] and in assay [5] was inactive.

In the case of `O=P(O)(O)C(O)(Cc1cccnc1)P(=O)(O)O`, the Potency result in assay [1], in assay [2], in [3], in assay [6], in [7] and in [8] was “inactive” each time. Besides, the Potency result in [9], in assay [10], in assay [11], in [16], in [17] and in assay [12] was “inactive” in each case. In addition, the Potency entry in assay [14] and in assay [15] was “inactive” each time. The outcome in [4] and in [5] was inactive.

Take `COC(=O)C(c1ccccc1Cl)N1CCc2sccc2C1` (stereo not given): the Potency entry in [1], in [2], in [3], in [6], in [7] and in assay [8] was “inactive” throughout. Moreover, the Potency entry in [9], in assay [10], in assay [11], in [12], in [13] and in assay [14] was “inactive” throughout. Further, the Potency result in assay [15] is “inactive”. In addition, the result in assay [4] and in assay [5] was inactive.

On to `C[C@@H]1[C@H](O)[C@@H](C)/C=C/C=C\C=C\C=C\C=C\C=C\C=C\[C@H](O[C@@H]2O[C@H](C)[C@@H](O)[C@H](N)[C@@H]2O)C[C@@H]2O[C@](O)(C[C@@H](O)C[C@@H](O)[C@H](O)CC[C@@H](O)C[C@@H](O)CC(=O)O[C@H]1C)C[C@H](O)[C@H]2C(=O)O` (stereo in doubt), for which the Potency result in [1], in assay [3], in assay [6], in assay [7], in [8] and in [9] was “inactive” each time. Further, the Potency result in assay [10], in assay [11], in [12], in [13] and in assay [15] was “inactive” in each case. Also, in assay [2], the Potency was 68.6 µM (active). Besides, the result in assay [4] and in assay [5] was inactive.
